Laboratory results as given in PubChem BioAssay (NCATS).
Inconclusive results are not listed. Activity calls are given as the source filed them. Unless noted, the call rests on the fitted dose curve; in most records, active means well fitted curve in the direction sought with a large enough effect; inconclusive means small, poorly fitted or top-dose-only effect, or another doubt; inactive means no such curve, though single readings can be large; an effect the other way counts as inactive or inconclusive.

Experiments:
[1] = qHTS for differential inhibitors of proliferation of Plasmodium falciparum line D10 (AID 1877);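 further: parasites grown with compound for 72 h before DNA staining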; further: potency means the concentration at half of the fitted maximal effect
[2] = qHTS for differential inhibitors of proliferation of Plasmodium falciparum line Dd2 (AID 1882); conditions: Potency: Plasmodium falciparum Dd2 proliferation inhibition; further: nearly all actives have a fitted effect of over 65% in size; further: potency means the concentration at half of the fitted maximal effect
How it was run: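 Dd2-infected erythrocytes (0.3% parasitemia, 2.5% hematocrit final) incubated with compound 72 h at 37 C, 5% CO2; lysed with saponin/Triton buffer containing SYBR Green I, incubated overnight in the dark, then read by fluorescence (485/535 nm). Normalized to 0.29 uM artemisinin and DMSO.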

[3] = qHTS for differential inhibitors of proliferation of Plasmodium falciparum line W2 (AID 1883); conditions: Potency: Plasmodium falciparum W2 proliferation inhibition;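 further: parasites grown with compound for 72 h before lysis and staining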; further: potency means the concentration at half of the fitted maximal effect
[4] = qHTS for differential inhibitors of proliferation of Plasmodium falciparum line HB3 (AID 1886); conditions: Potency: Plasmodium falciparum HB3 proliferation inhibition;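 further: parasites grown with compound for 72 h before SYBR Green readout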; further: potency means the concentration at half of the fitted maximal effect
[5] = biological target: ATP-dependent DNA helicase Q1 (Homo sapiens) (UniProt P46063); assay: qHTS Validation Assay for Inhibitors of RecQ-Like Dna Helicase 1 (RECQ1) (AID 2353)
ATP-dependent DNA helicase Q1 (Homo sapiens), sequence (P46063 whole entry, looked up): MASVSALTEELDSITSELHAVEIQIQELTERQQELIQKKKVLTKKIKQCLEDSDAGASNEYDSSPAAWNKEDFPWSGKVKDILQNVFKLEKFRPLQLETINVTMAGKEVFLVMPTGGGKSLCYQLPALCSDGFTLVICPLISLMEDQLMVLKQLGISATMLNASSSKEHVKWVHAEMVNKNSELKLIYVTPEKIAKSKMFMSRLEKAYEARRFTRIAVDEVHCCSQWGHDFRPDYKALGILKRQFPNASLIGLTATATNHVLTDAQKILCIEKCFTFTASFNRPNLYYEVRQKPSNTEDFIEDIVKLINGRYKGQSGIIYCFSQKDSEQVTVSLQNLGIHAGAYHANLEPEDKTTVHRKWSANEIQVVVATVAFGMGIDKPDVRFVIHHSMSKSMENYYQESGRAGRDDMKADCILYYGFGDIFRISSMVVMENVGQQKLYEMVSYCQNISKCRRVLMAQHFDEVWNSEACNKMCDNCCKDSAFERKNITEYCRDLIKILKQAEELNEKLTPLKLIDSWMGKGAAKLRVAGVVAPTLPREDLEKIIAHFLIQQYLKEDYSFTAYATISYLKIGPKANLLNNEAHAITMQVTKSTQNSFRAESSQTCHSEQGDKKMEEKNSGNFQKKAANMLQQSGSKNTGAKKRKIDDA
How it was run: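 50 nM RECQ1T1 preincubated 15 min with compound in Tris pH 8.0 buffer with MgCl2, DTT, Tween-20 and 2.5 ug/ml poly(dI-dC); started with 200 nM TAMRA/BHQ-2 forked duplex and 2 mM ATP. Unwinding read as fluorescence (525/598 nm), two reads 2 h apart.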

[6] = Cytometric Cell-Based qHTS for Inhibitors of the mTORC1 Signaling Pathway in MEF (Tsc2-/-, p53-/-) Cells (AID 2660);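 further: percent of cells above a phospho-rpS6 to PI ratio cutoff in each well; series mostly up to about 38 µM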
How it was run: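 Readout: Alexa-488 phospho-rpS6 (Ser235/236) intensity divided by PI intensity, thresholded against 7.5 nM rapamycin wells and reported as % positive cells. PI cell count served as the viability measure. Compound exposure was 24 hrs at 37 degree Celsius.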

[7] = High Content Imaging Cell-Based qHTS for Inhibitors of the mTORC1 Signaling Pathway in MEF (Tsc2-/-, p53-/-) Cells (AID 2666);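 further: percent of cells scored positive for phospho-rpS6 Ser235/236 immunostaining by imaging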
How it was run: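 Phospho-rpS6 (Ser235/236) immunofluorescence, normalized and scored as % positive cells using rapamycin and DMSO controls, was read in empty-vector Tsc2-/-, p53-/- MEFs after 24 h compound exposure at 37 C; propidium iodide counted cells.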

[8] = biological target: Ubiquitin carboxyl-terminal hydrolase 2 (Homo sapiens) (UniProt O75604); assay: qHTS Validation Assay for Inhibitors of Ubiquitin-specific Protease USP2a Using CHOP2 as the Reporter (AID 463106)
Ubiquitin carboxyl-terminal hydrolase 2 (Homo sapiens), sequence (O75604 whole entry, looked up): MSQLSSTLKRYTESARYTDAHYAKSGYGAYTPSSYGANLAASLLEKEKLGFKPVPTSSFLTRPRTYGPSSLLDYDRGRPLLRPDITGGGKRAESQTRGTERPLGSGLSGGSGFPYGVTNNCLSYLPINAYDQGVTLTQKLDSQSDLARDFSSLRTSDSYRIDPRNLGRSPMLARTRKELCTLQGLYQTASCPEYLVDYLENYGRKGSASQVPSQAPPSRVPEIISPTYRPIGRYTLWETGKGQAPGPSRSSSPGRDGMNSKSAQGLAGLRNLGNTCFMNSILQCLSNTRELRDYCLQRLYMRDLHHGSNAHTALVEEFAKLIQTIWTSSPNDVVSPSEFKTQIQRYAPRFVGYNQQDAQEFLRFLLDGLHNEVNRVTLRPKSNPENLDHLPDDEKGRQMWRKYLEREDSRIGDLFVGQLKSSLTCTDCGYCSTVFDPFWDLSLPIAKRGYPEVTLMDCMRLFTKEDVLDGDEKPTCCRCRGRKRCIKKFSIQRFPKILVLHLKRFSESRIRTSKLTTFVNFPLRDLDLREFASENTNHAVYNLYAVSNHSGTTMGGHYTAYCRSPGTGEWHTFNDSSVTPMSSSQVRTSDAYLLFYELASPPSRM
How it was run: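 USP2 core (10 nM final) was preincubated with compound 30 min at RT in pH 8.0 Tris/CaCl2/beta-ME/CHAPS buffer. Ub-CHOP2 and reporter substrate (25 nM final each) were then added, with fluorescence (Ex 485/Em 531) read after 60 min. Data were normalized to NEM full inhibition and fitted to concentration-response curves.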

[9] = biological target: Tumor susceptibility gene 101 protein (Homo sapiens) (UniProt Q99816); assay: qHTS Validation Assay for Iinhibitors of HIV-1 Budding by Blocking the Interaction of PTAP/TSG101 (AID 485342; calls by dose curve)
Tumor susceptibility gene 101 protein (Homo sapiens), sequence (Q99816 whole entry, looked up, the tested form may be a part): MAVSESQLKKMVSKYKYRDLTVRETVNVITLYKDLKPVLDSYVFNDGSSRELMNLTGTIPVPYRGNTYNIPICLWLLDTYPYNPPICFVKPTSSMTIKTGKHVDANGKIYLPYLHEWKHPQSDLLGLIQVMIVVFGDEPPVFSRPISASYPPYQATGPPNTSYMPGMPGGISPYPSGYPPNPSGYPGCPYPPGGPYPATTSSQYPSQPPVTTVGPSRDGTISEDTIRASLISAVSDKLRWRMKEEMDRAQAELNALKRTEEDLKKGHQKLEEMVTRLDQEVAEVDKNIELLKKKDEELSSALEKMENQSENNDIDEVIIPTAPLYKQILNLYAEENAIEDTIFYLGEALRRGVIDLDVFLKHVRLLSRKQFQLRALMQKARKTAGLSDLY
How it was run: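 Fluorescence anisotropy measured PTAP-Tsg101 interaction. Final concentrations were 10 uM protein domain and 50 nM labeled peptide, equilibrated 20 min at room temperature.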

[10] = qHTS Validation Assay to Find Inhibitors of Chronic Active B-Cell Receptor Signaling (AID 485345; active means well fitted curve in the direction sought with a large enough effect in the main read-out, with a control signal flat, not every such curve was filed as active)
How it was run: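 TMD8 ABC-DLBCL cells stably carrying doxycycline-inducible IkappaBalpha–green luciferase fusion plus unfused red luciferase; compounds 46 uM to 3 nM, 4 h at 37C with doxycycline. Corrected green/red luminescence ratio normalized to 10 uM MG-132 and basal cell wells; curves fitted.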

[11] = High Content Imaging Cell-Based qHTS for Inhibitors of the mTORC1 Signaling Pathway in MEF Cells (AID 2667);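 further: Tsc2-/- p53-/- MEFs stably re-expressing wild-type Tsc2 exposed 24 h; series mostly up to about 38 µM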
How it was run: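 WT MEFs (Tsc2-/-, p53-/- re-expressing Tsc2), in DMEM + 10% FBS, were treated with compound for 24 h at 37 C. Cells were then fixed and stained for phospho-rpS6 Ser235/236 with propidium iodide as cell count. Values are % positive cells, with thresholds set against rapamycin-treated cells.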

[12] = Cytometry Cell-Based qHTS for Inhibitors of the mTORC1 Signaling Pathway in MEF cells (AID 2668);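 further: Tsc2-/- p53-/- mouse embryonic fibroblasts stably re-expressing wild-type Tsc2; percent cells positive for phospho-rpS6 Ser235/236 relative to propidium iodide stain; series mostly up to about 38 µM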
How it was run: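 Pathway inhibition in WT Tsc2-rescued Tsc2-/-, p53-/- MEFs is measured as the Alexa-488 phospho-rpS6 to propidium iodide intensity ratio after 24 hrs of compound at 37 degree Celsius. PI-stained cell number gives viability.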

[13] = Validation screen for small molecules that induce DNA re-replication in MCF 10A normal breast cells (AID 463097); further: nearly all actives have a fitted effect of over 60% in size; further: potency means the concentration at half of the fitted maximal effect
How it was run: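 DNA re-replication was detected as a rise in nuclei with elevated Hoechst fluorescence after a 48 hr compound exposure of MCF 10A cells at 37 C.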

[14] = biological target: DNA polymerase III PolC-type (Bacillus subtilis (strain 168)) (UniProt P13267); assay: qHTS Validation Assay for the Inhibitors of DNA Replication in Gram-Positive Bacteria (AID 485295);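 further: reconstituted holoenzyme with PolC plus beta clamp SSB and primase; PicoGreen fluorescence of double-stranded DNA made on primed circular M13 template; series mostly up to about 57 µM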
DNA polymerase III PolC-type (Bacillus subtilis (strain 168)), sequence (P13267 whole entry, looked up): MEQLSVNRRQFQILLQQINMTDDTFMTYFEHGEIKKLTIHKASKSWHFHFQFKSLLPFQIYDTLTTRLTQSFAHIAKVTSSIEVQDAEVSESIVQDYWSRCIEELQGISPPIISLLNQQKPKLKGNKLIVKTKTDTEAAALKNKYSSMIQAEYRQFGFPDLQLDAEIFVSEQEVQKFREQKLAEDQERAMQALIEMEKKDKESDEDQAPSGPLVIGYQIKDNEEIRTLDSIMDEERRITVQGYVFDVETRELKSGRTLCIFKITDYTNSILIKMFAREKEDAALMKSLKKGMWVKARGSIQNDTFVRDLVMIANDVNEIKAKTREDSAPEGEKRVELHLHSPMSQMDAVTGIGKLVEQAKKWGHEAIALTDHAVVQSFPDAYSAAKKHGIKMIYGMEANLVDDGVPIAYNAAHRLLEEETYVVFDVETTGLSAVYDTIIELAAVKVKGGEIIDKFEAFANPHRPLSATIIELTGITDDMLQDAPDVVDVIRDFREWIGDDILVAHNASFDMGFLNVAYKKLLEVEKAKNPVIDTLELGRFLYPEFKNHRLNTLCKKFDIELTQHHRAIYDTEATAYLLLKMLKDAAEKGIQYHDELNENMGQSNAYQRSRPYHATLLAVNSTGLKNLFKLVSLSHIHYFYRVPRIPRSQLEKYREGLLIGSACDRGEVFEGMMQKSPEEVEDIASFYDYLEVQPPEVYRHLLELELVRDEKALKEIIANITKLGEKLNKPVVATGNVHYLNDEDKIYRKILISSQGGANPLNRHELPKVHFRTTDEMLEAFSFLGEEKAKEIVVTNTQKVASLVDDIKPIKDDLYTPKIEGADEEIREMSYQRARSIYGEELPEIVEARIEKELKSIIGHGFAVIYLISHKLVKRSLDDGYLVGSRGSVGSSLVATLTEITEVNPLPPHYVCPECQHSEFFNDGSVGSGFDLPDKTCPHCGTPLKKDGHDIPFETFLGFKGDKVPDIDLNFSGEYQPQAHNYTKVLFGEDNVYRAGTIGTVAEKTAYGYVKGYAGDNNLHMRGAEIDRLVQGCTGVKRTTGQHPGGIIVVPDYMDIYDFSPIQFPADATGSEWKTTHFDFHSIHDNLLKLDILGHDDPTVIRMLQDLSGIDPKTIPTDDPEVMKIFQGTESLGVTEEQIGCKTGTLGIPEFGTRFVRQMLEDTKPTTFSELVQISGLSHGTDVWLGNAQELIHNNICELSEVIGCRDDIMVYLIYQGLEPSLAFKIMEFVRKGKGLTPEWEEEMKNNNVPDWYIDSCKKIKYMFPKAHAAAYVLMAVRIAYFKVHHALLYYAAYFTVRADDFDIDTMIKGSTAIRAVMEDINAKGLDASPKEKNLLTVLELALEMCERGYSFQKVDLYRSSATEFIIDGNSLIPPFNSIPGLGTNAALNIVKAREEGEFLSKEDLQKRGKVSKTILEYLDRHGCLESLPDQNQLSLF
How it was run: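 Primed replication of single-stranded M13Gori by a four-protein B. subtilis holoenzyme is measured at room temperature. Double-stranded product is quantified by PicoGreen fluorescence after an EDTA stop; inhibition is scaled between DMSO and EDTA controls.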

[15] = biological target: Ferritin light chain (Equus caballus) (UniProt P02791); assay: qHTS Validation Assay for Identification of Novel General Anesthetics (AID 2323); further: series mostly up to about 77 µM
Ferritin light chain (Equus caballus), sequence (P02791 2-175 limits assumed): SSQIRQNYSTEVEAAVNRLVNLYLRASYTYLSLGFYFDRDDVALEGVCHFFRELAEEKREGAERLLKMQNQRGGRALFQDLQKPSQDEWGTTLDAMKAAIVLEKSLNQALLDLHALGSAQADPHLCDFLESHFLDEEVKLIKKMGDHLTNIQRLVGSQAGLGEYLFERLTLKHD
How it was run: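 Apoferritin from horse spleen (10 uM) was mixed with 1-aminoanthracene at 50% saturation in PBS, then compounds were added. After 10 min at room temperature, fluorescence was read (ex 380 nm, em 535 nm) and normalized to free-probe and complex controls.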

[16] = qHTS Assay for Modulators of Human Peripheral Myelin Protein 22 (PMP22) Expression/Activity (AID 1967; active means well fitted curve in the direction sought with a large enough effect in the signal ratio; the % refers to the signal ratio)
How it was run: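 Quantitative HTS in a mouse Schwann cell line expressing dual click beetle luciferases: Pmp22 promoter (green) and control EF-alpha promoter (red). After 24h treatment, corrected green/red signal ratio gave %Activity relative to untreated cells.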

[17] = biological target: RecQ-like DNA helicase BLM (Homo sapiens) (UniProt P54132); assay: qHTS Validation Assay for Inhibitors of Bloom's syndrome helicase (BLM) (AID 2364)
RecQ-like DNA helicase BLM (Homo sapiens), sequence (P54132 whole entry, looked up): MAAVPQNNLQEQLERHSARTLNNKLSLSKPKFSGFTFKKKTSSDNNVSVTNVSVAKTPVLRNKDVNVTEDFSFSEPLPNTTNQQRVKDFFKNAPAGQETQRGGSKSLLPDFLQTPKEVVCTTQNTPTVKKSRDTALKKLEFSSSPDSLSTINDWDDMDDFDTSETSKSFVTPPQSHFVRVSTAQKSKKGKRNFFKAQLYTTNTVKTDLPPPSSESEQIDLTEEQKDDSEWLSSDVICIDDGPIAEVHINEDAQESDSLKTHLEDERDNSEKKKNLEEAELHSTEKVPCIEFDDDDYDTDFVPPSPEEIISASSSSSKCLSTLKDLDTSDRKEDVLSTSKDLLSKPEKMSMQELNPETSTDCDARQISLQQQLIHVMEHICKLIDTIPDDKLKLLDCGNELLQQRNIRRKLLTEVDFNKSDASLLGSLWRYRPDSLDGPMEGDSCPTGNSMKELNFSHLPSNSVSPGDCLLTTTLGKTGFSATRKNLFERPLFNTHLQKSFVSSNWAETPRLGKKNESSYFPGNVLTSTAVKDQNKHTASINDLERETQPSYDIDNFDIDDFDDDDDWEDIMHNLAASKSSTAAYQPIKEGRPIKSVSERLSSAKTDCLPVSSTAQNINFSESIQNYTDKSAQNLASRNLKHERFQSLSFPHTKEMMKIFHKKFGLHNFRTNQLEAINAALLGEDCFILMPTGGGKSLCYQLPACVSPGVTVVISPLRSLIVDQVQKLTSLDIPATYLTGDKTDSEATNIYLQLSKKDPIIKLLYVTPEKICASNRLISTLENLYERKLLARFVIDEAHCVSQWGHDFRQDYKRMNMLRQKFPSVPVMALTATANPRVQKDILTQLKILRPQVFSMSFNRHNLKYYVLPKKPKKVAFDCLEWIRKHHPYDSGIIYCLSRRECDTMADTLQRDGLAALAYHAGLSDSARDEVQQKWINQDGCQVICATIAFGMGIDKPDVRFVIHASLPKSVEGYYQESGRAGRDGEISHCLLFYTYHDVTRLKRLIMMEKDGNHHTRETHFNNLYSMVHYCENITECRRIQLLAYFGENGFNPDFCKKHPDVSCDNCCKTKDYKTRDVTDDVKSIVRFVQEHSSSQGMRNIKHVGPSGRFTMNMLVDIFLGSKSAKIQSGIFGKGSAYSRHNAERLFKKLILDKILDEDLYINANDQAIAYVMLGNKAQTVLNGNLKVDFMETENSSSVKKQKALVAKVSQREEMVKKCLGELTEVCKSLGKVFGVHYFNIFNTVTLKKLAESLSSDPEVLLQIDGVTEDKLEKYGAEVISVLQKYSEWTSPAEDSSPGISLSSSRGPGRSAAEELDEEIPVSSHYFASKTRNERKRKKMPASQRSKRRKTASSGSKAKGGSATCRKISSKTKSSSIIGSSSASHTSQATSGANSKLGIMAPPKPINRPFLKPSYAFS
How it was run: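 50 nM BLM preincubated 15 min at room temperature with compound in pH 8.0 Tris buffer containing 2.5 ug/ml poly(dI-dC); started with 200 nM TAMRA/BHQ-2 forked duplex and 2 mM ATP (final). Unwinding read as TAMRA fluorescence increase, two reads 2 h apart.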

Measured: Potency

CCCCCCCCCC(=O)NC(CN1CCOCC1)[C@H](O)c1ccccc1 (some centres not stated)
inactive: [5] | [6] | [7] | [8] | [9] | [10]
active: [1] 12.6 µM | [2] 2.24 µM | [3] 1.58 µM | [4] 8.91 µM

CC(N)=O
not listed: [15] | [16] | [17]
inactive: all other assays above

NCC(O)C1CCCCCCC1 (configuration not stated)
active: [2] 8.91 µM | [3] 3.16 µM
not listed: [13] | [16] | [17]
inactive: all other assays above

CCCCS(=N)(=O)CC[C@H](N)C(=O)O (some centres not stated)
active: [3] 8.91 µM
not listed: [14] | [16] | [17]
inactive: all other assays above

C=CCN1CCc2c(cc(O)c(O)c2Cl)C(c2ccccc2)C1 (configuration not stated)
active: [1] 12.6 µM | [2] 10 µM | [3] 3.55 µM | [4] 7.08 µM
inactive: [5] | [6] | [7] | [8] | [14] | [9] | [10]

Nc1ncnc2c1c(-c1ccc(Oc3ccccc3)cc1)cn2C1CCCC1
inactive: [5] | [6] | [7] | [11] | [8]
active: [1] 12.6 µM | [2] 7.94 µM | [3] 3.55 µM | [4] 12.6 µM | [13] 3.16 µM

NC1C=CC=C(C(=O)O)C1 (configuration not stated)
not listed: [8] | [15] | [16] | [17]
inactive: all other assays above

Nc1ccc2c3c(cccc13)C(=O)NC2=O
inactive: [1] | [2] | [4] | [15] | [6] | [7] | [11] | [13] | [14]

COCc1nc2c([nH]1)c(=O)n(C)c(=O)n2CC(C)C
not listed: [3] | [17]
inactive: all other assays above

CCCn1c(=O)c2c(ncn2C)n(CCC)c1=O
not listed: [3] | [10] | [16] | [17]
inactive: all other assays above

Cn1c(=O)c2[nH]c(C3CCCC3)nc2n(C)c1=O
not listed: [3] | [4] | [10] | [16]
inactive: all other assays above

CCCCOc1cc(CC2CNC(=O)N2)ccc1OC (configuration not stated)
not listed: [3] | [10] | [12] | [14]
inactive: all other assays above

N=S(=O)(O)Cc1noc2ccccc12
not listed: [3] | [10] | [12] | [17]
inactive: all other assays above
